The text below walks through data of PubChem BioAssay AID652048 (National Center for Advancing Translational Sciences (NCATS), 2013).

Each structure is given as a SMILES string. The campaign covered roughly 410,000 compounds. About 2,400 (0.59%) were called active. This is one part of a sample in which actives are shown more often than they occur. Unmarked numbers belong to inactive results. Cut-off read from the data, not from the text of the source: active = max activation above about 30%; inactive = the rest. *1 amine or outer side, *2 acyl side, *3 side chain or, on linkers, in order; H or OH if unused. Where a SMILES comes first, the peptide text is derived from it. Bridges are numbered along the chain shown (N, C = ends). [ ]: non-standard residue; d: D form. The star is where a group is joined. X2 = NC1=N[C@@H]([C@H](N[*:1])C(=O)[*:2])C[C@H](O)N1; ΔAla(Z-3-ureido) = NC(=O)N/C=C(\N)C(=O)O; β3hOrn = NCCC[C@H](N)CC(=O)*; X1 = CC[C@H](C)CCCCC(=O)*; Dab = NCC[C@H](N)C(=O)O; Dap = NC[C@H](N)C(=O)O

Chain of D(3) dopamine receptor (Homo sapiens) (P35462 whole entry, looked up): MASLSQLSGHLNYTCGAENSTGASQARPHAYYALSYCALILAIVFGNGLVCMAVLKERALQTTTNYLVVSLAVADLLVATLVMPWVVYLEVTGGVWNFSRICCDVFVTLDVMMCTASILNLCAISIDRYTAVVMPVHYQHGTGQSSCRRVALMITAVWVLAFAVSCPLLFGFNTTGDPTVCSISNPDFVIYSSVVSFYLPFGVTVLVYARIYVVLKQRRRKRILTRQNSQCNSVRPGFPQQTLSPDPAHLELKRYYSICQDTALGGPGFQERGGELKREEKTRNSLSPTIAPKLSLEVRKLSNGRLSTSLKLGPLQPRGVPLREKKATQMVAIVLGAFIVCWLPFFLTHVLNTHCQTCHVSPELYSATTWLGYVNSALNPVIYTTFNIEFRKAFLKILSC

The assay concerns the target D(3) dopamine receptor (Homo sapiens) (UniProt P35462). Kind of assay: qHTS of D3 Dopamine Receptor Agonist: qHTS. Note: 0% is about no effect. The settings on record: D3R DiscoveRx beta-arrestin cells, luminescence, 90 min; stronger effect = higher value. Put shortly: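 Agonist-mode cell screen: cells plated at 1500/well and incubated overnight at 37 °C, then exposed to library compounds for 90 min at 37 °C. Detection reagent was added for 30–60 min at room temperature, and luminescence was read.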
A general note: In qHTS, concentration-response curves come from the screen itself.
Regarding `CCn1cc(C(=O)N(C)Cc2ccccc2)c(=O)c2cc(S(=O)(=O)N3CCCCCC3)ccc21`, the max activation was 3.05%.

In the case of `COC(=O)[C@@H]1CC2=CC(=O)CC[C@]2(C)[C@@]23O[C@@H]2C[C@@]2(C)[C@@H](CC[C@@]24CCC(=O)O4)[C@H]13`, the max activation was 3.79%.

Regarding `CC(C)=CCc1ccc(O)c(=O)cc1C(C)C`, the max activation was -8.37%.

Turning to `COc1ccc(NC(C)=O)cc1NC(=O)CN1CCN(c2ccc(F)cc2)CC1`, the max activation was 3.91%.

For the molecule `CCOC(=O)c1cnc(SCc2nc(N)nc(Nc3ccc(OC)cc3)n2)nc1N`, the max activation is 2.44%.

Regarding `CCCCNc1c(-c2cccc(Sc3ccc(OC)cc3)c2)nc2ccccn12`, the max activation is 13.9%.

On to `NCCC[C@H](N)CC(=O)N[C@H]1CNC(=O)[C@H]([C@H]2C[C@H](O)NC(N)=N2)NC(=O)/C(=C/NC(N)=O)NC(=O)[C@H](CO)NC(=O)[C@H](CO)NC1=O` (β3hOrn-[Dap]SS[ΔAla(Z-3-ureido)][X2]; lactam 1-C), for which the max activation is 4.66%.

For the molecule `CCCn1nc(C(=O)NNC(=O)CSCC(=O)Nc2cc(C)on2)c2ccccc2c1=O`, the max activation was -7.71%.

Consider `COc1ccc(C)cc1NC(=O)C(=O)NCCc1sc(-c2cccc(C)c2)nc1C`, for which the max activation is 3.11%.

As to `Cc1cc2c(cc3c(SCc4nc(-c5ccccc5)oc4C)nnc(C)n32)o1`, the max activation was -6.34%.

On to `CC1(C)S[C@@H]2[C@H](NC(=O)COc3ccccc3)C(=O)N2C1C(=O)OCc1ccccc1` (some centres not stated), for which the max activation is -3.7%.

`CC(=O)OC[C@H]1O[C@@H](O[C@H]2[C@H](O)[C@@H](OC(=O)c3ccccc3C(=O)O)[C@H](O)O[C@@H]2COC(C)=O)[C@H](O)[C@@H](OC(=O)c2ccccc2C(=O)O)[C@@H]1O`: the max activation was 2.74%.

As to `Cc1ccc(N2C(=O)C(NC(=O)c3c(F)cccc3F)(C(F)(F)F)C3=C2CC(C)(C)CC3=O)cc1` (configuration not stated), the max activation was -17.5%.

Take `CCOc1ccc(NC(=O)C/C(C)=N/NC(=O)Cc2cccs2)cc1`: the max activation is 5.68%.

Turning to `CSc1ncnc2c1ncn2CC(=O)C1CCC2C3CCC4=CC(=O)CCC4(C)C3CCC12C` (configuration not stated), the max activation is 53.2% (active).

Regarding `CO/N=C(\C(=O)N[C@@H]1C(=O)N2C(C(=O)O)=C(C[N+]3(C)CCCC3)CS[C@H]12)c1csc(N)n1`, the max activation is 2.02%.

For `Cc1ccc(NC(=O)c2oc3ccc(S(=O)(=O)N4CCCCC4)cc3c2C)cc1Cl`, the max activation was -12.7%.

`CS(=O)(=O)N1CCC(C(=O)N2CCN(c3ccccc3)CC2)CC1`: the max activation is 6.05%.

Take `Cc1noc(C)c1S(=O)(=O)N1CCCC(C(=O)Nc2nccs2)C1` (configuration not stated): the max activation was 2.46%.

As for `CN1CC[C@H](c2c(O)cc(O)c3c(=O)cc(-c4ccccc4Cl)oc23)[C@H](O)C1`, the max activation is 6.48%.

`COc1cccc(C(=O)N(Cc2cccc(Cl)c2)Cc2ccco2)c1`: the max activation was -11.4%.

With `CCOc1ccc(-c2cc3c(=O)n(CC(=O)NCc4ccc(OC)cc4)ccn3n2)cc1`, the max activation is -2.91%.

Regarding `CCOc1ccc(Nc2nc(Cc3nnc(SCC(=O)c4ccc(C)cc4)o3)cs2)cc1`, the max activation is 22.4%.

On to `CCCOc1ccc(NC(=O)CC2C(=O)N(c3ccccc3)C(=O)N2Cc2ccco2)cc1` (configuration not stated), for which the max activation is 8.76%.

For `COC(=O)c1sccc1S(=O)(=O)N(CC(=O)Nc1ccc(C)c(F)c1)c1ccc(C)c(C)c1`, the max activation was -2.21%.

Turning to `O=C(c1ccco1)N1CCN(C(=O)c2ccc(COc3ccc(F)cc3)o2)CC1`, the max activation is 1.73%.

For `CN[C@@H]1[C@H](O[C@H]2[C@H](O[C@H]3[C@H](O)[C@@H](O)[C@H](N=C(N)N)[C@@H](O)[C@@H]3N=C(N)N)O[C@@H](C)[C@]2(O)CO)O[C@@H](CO)[C@H](O)[C@H]1O`, the max activation was 4.88%.

Take `COc1ccc(OC)c2sc(N3CCN(C(=O)C4COc5ccccc5O4)CC3)nc12` (configuration not stated): the max activation is -1.78%.

In the case of `CCOC(=O)c1ccc(NC(=O)CCS(=O)(=O)c2ccc(C)cc2)cc1`, the max activation was 4.32%.

In the case of `CCS(=O)(=O)N1CCC(N2CCN(c3ccccc3)CC2)CC1`, the max activation is 64.6% (active).

`O=C(CSc1nc(O)c(Cc2ccccc2)c(=O)[nH]1)Nc1nc2c(s1)CCCC2`: the max activation was 3.59%.

For the molecule `COc1ccccc1N1CCN(c2ncnc3sc(C)c(-c4ccccc4)c23)CC1`, the max activation is 50.8% (active).

For the molecule `O=C(Nc1ncccc1O)c1ccc(S(=O)(=O)N2CCCC2)cc1`, the max activation was 1.73%.

As to `COc1cc2c(-c3ccc4c(c3)OCO4)c(-c3ccsc3)oc(=O)c2cc1OC`, the max activation is 30.4% (active).

On to `CCOC(=O)c1sc(NC(=O)/C=C/c2ccc(C(C)C)cc2)c(C(=O)OCC)c1C`, for which the max activation is -9.68%.

For `Cc1ccc(CSc2oc(-c3cccs3)nc2S(=O)(=O)c2ccc(C)cc2)cc1`, the max activation is 6.03%.

`CCOC(=O)CSC1=C(C#N)C(c2sccc2C)CC(=O)N1` (configuration not stated): the max activation was 31.9% (active).

For `CCCC(=O)N1CCN(c2nc3c(OC)ccc(C)c3s2)CC1`, the max activation is 3.21%.

Turning to `Cc1ccc(N(Cc2ccc(C(=O)Nc3ccccc3C(=O)NCc3ccco3)cc2)S(C)(=O)=O)cc1C`, the max activation is 33.8% (active).

With `C/C(CC(=O)NCc1ccc(Cl)cc1)=N\NC(=O)COc1ccc(C)cc1Br`, the max activation was -14.3%.

With `CCCCCCCCCCCCCCCCO`, the max activation is 11.6%.

In the case of `CCCN(CCc1ccccc1)C1CCc2c(O)cccc2C1` (configuration not stated), the max activation was 110% (active).

On to `CCOC(=O)c1cc(-c2sc(NC(=O)c3ccccc3)nc2C)n(Cc2ccccc2)n1`, for which the max activation was 8.04%.

For the molecule `CCOC(=O)CSc1nnc(CNC(=O)c2cccs2)n1-c1cc(OC)ccc1OC`, the max activation was 6.63%.

For the molecule `NC(=O)c1ncn([C@@H]2O[C@H](CNCc3cnc(N4CCOCC4)s3)[C@@H](O)[C@H]2O)n1`, the max activation is 0%.

Consider `Cc1ccsc1C1C(C#N)=C(N)OC2=C1C(=O)CC(C)C2` (configuration not stated), for which the max activation was 1.57%.

In the case of `COC(=O)C1(S(=O)(=O)C2(C(=O)OC)CCCC2)CCCC1`, the max activation was 31% (active).

`CO[C@H]1C=CO[C@@]2(C)Oc3c(C)c(O)c4c(O)c(c(/C=N/N5CCN(C)CC5)c(O)c4c3C2=O)NC(=O)/C(C)=C\C=C[C@H](C)[C@H](O)[C@@H](C)[C@@H](O)[C@@H](C)[C@H](OC(C)=O)[C@@H]1C`: the max activation is -16.3%.

With `O=S(=O)(NCCS(=O)(=O)N1CCN(c2ccccc2)CC1)c1ccc(Cl)cc1`, the max activation is 0.296%.

`CCCn1nc(C(=O)OCc2nc(N)nc(Nc3ccccc3C)n2)c2ccccc2c1=O`: the max activation is 31.8% (active).

`Cn1c(CCN2CCN(c3ccccn3)CC2)nc2cc(NS(=O)(=O)c3ccc(F)cc3)ccc21`: the max activation was 2.61%.

As for `CCOC(=O)Cc1cccc(-c2cc(CCCCCCc3ccc(O[C@H]4O[C@H](COC(C)=O)[C@@H](OC(C)=O)[C@H](OC(C)=O)[C@@H]4OC(C)=O)c(-c4cccc(CC(=O)OCC)c4)c3)ccc2O[C@H]2O[C@H](COC(C)=O)[C@@H](OC(C)=O)[C@H](OC(C)=O)[C@@H]2OC(C)=O)c1`, the max activation is -9.52%.

Take `CC(C)(C)OC(=O)CNC(=O)c1[nH]cnc1C(=O)N[C@@H](CCCCN)C(=O)OC(C)(C)C`: the max activation is 0%.

`Cc1cc(C(=O)Nc2cccc(C(F)(F)F)c2)c2c(C)nn(-c3cccc(F)c3)c2n1`: the max activation is 8.25%.

For the molecule `CCOc1ccc(CNC(=O)C2CCN(c3nnc(-n4cccc4CNc4ccc(C)cc4)s3)CC2)cc1OC`, the max activation was 1.82%.

With `CC(=O)O[C@]1(C(C)=O)CC[C@H]2[C@@H]3CCC4=CC(=O)CC[C@]4(C)[C@@]3(F)[C@@H](O)C[C@@]21C`, the max activation is 9.73%.

For `CC(C)(C)OC(=O)N1CCC(c2c(C(=O)N3CCN(c4cccc(Cl)c4)CC3)cnn2-c2cccc(Cl)c2)CC1`, the max activation is -9.63%.

With `Cc1ccc(N(CC(=O)NCc2ccc(Cl)cc2)S(=O)(=O)N(C)C)cc1`, the max activation is 1.16%.

On to `CSCCC(NS(=O)(=O)c1ccc(C)cc1)C(=O)N1CCCC1` (configuration not stated), for which the max activation was -0.577%.

For the molecule `CO[C@]1(NC(=O)CSC(F)F)C(=O)N2C(C(=O)O)=C(CSc3nnnn3CCO)CO[C@H]21`, the max activation is 4.38%.

Turning to `O=C(CN1CCN(c2ncccn2)CC1)Nc1ccccc1C(F)(F)F`, the max activation was 5.01%.

For `CC(=O)c1ccc(NC(=O)CCc2nc(-c3ccc(C)cc3)no2)cc1`, the max activation is 2.51%.

As for `Cc1c(C=O)c2ccccn2c1C(=O)c1ccncc1`, the max activation was 31.8% (active).

As to `Cc1ccccc1NC(=O)c1c(NC(=O)c2ccccc2F)sc2c1CCC(C)C2` (configuration not stated), the max activation is 4.23%.

For the molecule `COc1ccc(-c2cn3c(n2)sc2cc(C(=O)Nc4ccccc4F)ccc23)cc1`, the max activation is 35.4% (active).

As for `COc1cccc(OC)c1OCCN1CCN(C(=O)c2ccco2)CC1`, the max activation is 73.2% (active).

With `COC(=O)c1c(-c2ccsc2)oc2ccc(-c3cc(OC)c(OC)c(OC)c3)cc12`, the max activation is 45.2% (active).

For the molecule `Cc1ccccc1OCC(O)CN1CCN(c2ccccn2)CC1` (configuration not stated), the max activation is 41.3% (active).

As to `CC[C@H](C)CCCCC(=O)N[C@@H](CCN)C(=O)N[C@H](C(=O)N[C@@H](CCN)C(=O)N[C@H]1CCNC(=O)[C@H]([C@@H](C)O)NC(=O)[C@H](CCN)NC(=O)[C@H](CCN)NC(=O)[C@H](CC(C)C)NC(=O)[C@@H](CC(C)C)NC(=O)[C@H](CCN)NC1=O)[C@@H](C)O` (X1-[Dab]T[Dab][Dab][Dab][dL]L[Dab][Dab]T; lactam 4-C), the max activation is 0.26%.

Turning to `Cc1c(NS(=O)(=O)c2cccc(C(=O)Nc3ccc(SC(F)F)cc3)c2)c(=O)n(-c2ccccc2)n1C`, the max activation is 33.5% (active).

In the case of `Cc1ccc(C(=O)COC(=O)c2cccc(N3C(=O)c4c(C)nc5ccccc5c4C3=O)c2)cc1C`, the max activation was 40.4% (active).

With `COc1ccccc1-n1c(-c2ccc(C)cc2)cn2c3c(=O)n(C)c(=O)n(C)c3nc12`, the max activation is -0.938%.

For `COC(=O)c1ccc(NC(=O)c2cc(S(=O)(=O)N3CCC(C)CC3)cn2C)cc1`, the max activation was -4.24%.

In the case of `Cc1ccc(-n2nc(CO)c(C(=O)NCCc3ccccc3)n2)cc1`, the max activation is 1.72%.

In the case of `Cc1c(OC(C)C(=O)NCC2CCC(C(=O)O)CC2)ccc2c1oc(=O)c1ccccc12` (configuration not stated), the max activation is -0.808%.

`CCN=C1S/C(=C\c2cc(Br)ccc2OCC(=O)OCC)C(=O)N1CC`: the max activation is 5.26%.

With `Cc1cc(/C=C2/SC(=O)N(CC(=O)OC(C)C)C2=O)c(C)n1C`, the max activation is 30.2% (active).

In the case of `Cc1ccc2[nH]c3c(=O)n(CC(=O)NC(C)C)ncc3c2c1`, the max activation is 2.56%.

`CC(C)c1ccc(OCC(O)CN2CCN(c3ccccn3)CC2)cc1` (configuration not stated): the max activation is 42.2% (active).

For the molecule `COc1cccc(CNC(=O)C2CCC(CNS(=O)(=O)c3cccs3)CC2)c1` (configuration not stated), the max activation is 2.62%.

Regarding `NS(=O)(=O)c1ccc(NC(=O)/C=C/c2ccccc2Cl)cc1`, the max activation is 2.71%.

Take `CCNS(=O)(=O)c1cc(-c2nnc(Nc3cccc(C(F)(F)F)c3)c3ccccc23)ccc1C`: the max activation is 13.3%.
